The source of these data is the supplement of paper PMC7393113.

Molecules are shown by their SMILES. ± gives the standard deviation of the averaged measurements.

In the experiment the test system is iBMDM (immortalised mouse bone-marrow-derived macrophages), LPS-stimulated. The experiment in a line: mitochondrial superoxide (MitoSOX fluorescence) fold increase over unstimulated control; higher = more LPS-induced mitochondrial ROS (less inhibition). The note with it: inhibitor concentration: 500 nM; LPS: 100 ng/ml; time after LPS: 1 h. The essentials: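 After 20 h in phenol-red-free 1% FCS/DMEM in black 96-well plates, immortalised mouse bone-marrow-derived macrophages were exposed to kinase inhibitors (500 nM) for 30 min, 1 μM MitoSox for 10 min and then LPS (100 ng/ml). A ClarioStar plate reader recorded fluorescence at 510/580 nm every 60 min for 4 h. The reported mitochondrial superoxide is the mean fold induction versus untreated macrophages over triplicate wells.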
As to `O=c1c(O)c(-c2ccc(O)c(O)c2)oc2cc(O)cc(O)c12` [Quercetin], the mitochondrial superoxide was 1.31 ± 0.046.
In the case of `O=C(NC(NC(=S)Nc1ccc(F)c([N+](=O)[O-])c1)C(Cl)(Cl)Cl)C(c1ccccc1)c1ccccc1` (stereo not given) it was 1.13 ± 0.029; in that of `C[C@@H]1COCCN1c1cc(C2(S(C)(=O)=O)CC2)nc(-c2cccc3[nH]ccc23)n1`, 1.19 ± 0.055.
In the case of `Nc1nc(N)c(N=O)c(OCC2CCCCC2)n1` it was 1.17 ± 0.03; in that of `COc1cc(Nc2ncc(F)c(Nc3ccc4c(n3)NC(=O)C(C)(C)O4)n2)cc(OC)c1OC`, 1.1 ± 0.027; in that of `Nc1nc(N)c2nc(-c3cccc(O)c3)c(-c3cccc(O)c3)nc2n1`, 1.18 ± 0.049.
On to `Cc1ccccc1CN1C2=NCCN2C(=O)C2=C1CCN(Cc1ccccc1)C2`, for which the mitochondrial superoxide was 1.16 ± 0.042.
Then `CN(C)c1ccc(-c2nc3ncc(Cl)c(N4CCN(CC(=O)Nc5nccs5)CC4)c3[nH]2)cc1`, with 1.21 ± 0.037; and `CC(C)n1nc(-c2cc3cc(O)ccc3[nH]2)c2c(N)ncnc21`, with 1.03 ± 0.088.
`CN1CCN(c2nc(C3=C(c4c[nH]c5ccccc45)C(=O)NC3=O)c3ccccc3n2)CC1` [Sotrastaurin] yielded a mitochondrial superoxide of 1.41 ± 0.015.
In the case of `Oc1ccc2ccccc2c1SSc1c(O)ccc2ccccc12` it was 1.17 ± 0.049.
In the case of `COc1c(C)c(C(=O)c2ccc(N)c(C(=O)O)c2)n2ccccc12` it was 1.19 ± 0.076; in that of `Nc1ncnc2c1c(-c1cccc(OCc3ccccc3)c1)cn2C1CC(CN2CCC2)C1` (stereo not given), 1.36 ± 0.069.
In the case of `CCn1c(-c2nonc2N)nc2c(C#CC(C)(C)O)ncc(OC[C@H]3CCCNC3)c21` it was 1.3 ± 0.025.
Molecule `C=CC(=O)Nc1cccc(Nc2nc(Nc3ccc(Oc4ccnc(C(=O)NC)c4)cc3)ncc2F)c1` registered a mitochondrial superoxide of 1.4 ± 0.018.
